This is a sample that favours compounds with a hit; in the whole collection about 7.9% have one here.
HCV inhibitor = HCV inhibition; AID 651820; Potency, µM (titrated, usually from 41.8 µM), for the others: at the highest dose activity change, negative = inhibition, usual class: inhibitors; Huh7.5.1 HCVcc-Cre infection, luciferase reporter, 44 h; 3.4% of 340,000 active; active = well fitted inhibition curve with a large enough effect; inconclusive = small, poorly fitted or top-dose-only effect, or another doubt; inactive = no such curve, though single readings can be large or run the other way; note: potency is the fitted concentration of half-maximal effect
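Whole-lifecycle infectious HCVcc-Cre system; cells 1,000/well, compound then virus (~0.5 moi) added 4 h after plating, 44 h culture. Luciferase read 15 sec following 15 min substrate incubation, room temp.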
LASV entry inh = inhibitors of Lassa virus binding or cell entry; Lassa virus pseudotype entry inhibition, cell reporter; Potency, µM (doses to about 37.9 µM), inactives show at the top dose activity change, negative = inhibition, hits mostly inhibitors; 1.2% of 300,000 active; AID 540256; calls by dose curve; tested in HEK293 cells; note: potency is the fitted concentration of half-maximal effect; nearly all actives have a fitted effect of over 50% in size
Marburg entry inh = inhibitors of Marburg virus binding or cell entry; Potency, µM (highest dose often 37.8 µM), for inactives: at the top dose activity change, negative = inhibition, usual class: inhibitors; Marburg virus pseudotyped entry inhibition, cell reporter; 1.8% of 300,000 active; calls by dose curve; tested in HEK293 cells; note: potency is the fitted concentration of half-maximal effect
FMDV inh = foot and mouth disease virus antiviral activity. FMDV antiviral cell-based qHTS. Potency, µM (doses to about 57.9 µM), for inactives: at the highest dose activity change, negative = inhibition, hits mostly inhibitors. 1.2% of 410,000 active. AID 1159524; calls by dose curve; tested in HEK293T cells; note: read-out not given here; potency is the fitted concentration of half-maximal effect; nearly all actives have a fitted effect of over 45% in size
HCMV antiviral = blocks human cytomegalovirus replication. HFF cells, HCMV-luciferase reporter, 72 h; hits give low values. activity change, negative = inhibition, % at 57.5 µM. 4.5% of 410,000 active. AID 1259415; in the data active = activity change below about -60%; inconclusive = no clear call, values can overlap the other calls; inactive = above about -39%
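Two compound doses tested in HFFs infected with HCMV-luciferase, MOI 1 PFU/cell, 72 h at 37C. Lysate luminescence read with OneGlo; data normalized against buffer-only and 10uM Salinomycin inhibitor controls.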
Starred values were filed as active, the others as inactive; ? = inconclusive; . = not tested or not shown; [ ] = dose if it differs, or a comment. % is set by controls: 0 for no effect and ±100 for the full control effect.

SMILES	HCV inhibitor	LASV entry inh	Marburg entry inh	FMDV inh	HCMV antiviral
O=C(Nc1ccc(Cl)cc1)N1CCc2ccccc2C1	-21%	16%	?	66%	70
CCN1C(=O)c2ccccc2Sc2ccc(NC(=O)Nc3ccc(Br)c(C)c3)cc21	.	?	.	?	-102*
COC(=O)c1c(C)[nH]c(C(=O)OCc2csc(CC(=O)Nc3ccccc3C)n2)c1C	?	-7%	10µM*	-24%	11
CC1CCCN(S(=O)(=O)c2ccc3c(c2)c(=O)nc2ccccn23)C1 (centres undefined)	10%	0%	1%[46.1 µM]	18%	-10
CC(=NNc1nc2ccccc2o1)c1cc2ccccc2cn1	?	0.79µM*	0.35µM*	-20%	-99*
Cc1ccccc1Nc1nc(N)nc(COC(=O)c2ccc3c(c2)OCCO3)n1	.	.	.	?	16
COc1ccc(NS(=O)(=O)c2cc(NC(=O)C3CC3)ccc2N2CCOCC2)cc1	-24%	?	-20%	95%	?
N#Cc1ccc2c(c1)N(CCCN1CCC(O)CC1)c1ccccc1S2	.	.	.	-2%	.
COc1ccc2c(c1)c(CC(=O)Nc1ccc(C(C)=O)cc1)c(C)n2C(=O)c1ccc(Cl)cc1	-28%	?	?	18%	19
O=C(/C=C/Nc1ccccc1F)c1cccs1	9%	1.4µM*	6.3µM*	13µM*	74
COc1ccc(C)cc1NC(=O)CCC(=O)Nc1ccc2nc(N3CCN(C)CC3)cc(C)c2c1	10µM*	-4%	?	-10%	.
CCOC(=O)C1CCCN(C(=O)C2CCN(Cc3nc(-c4ccc(Cl)cc4)oc3C)CC2)C1 (centres undefined)	11µM*	.	.	?	-25
COc1cc(OC)cc(C(=O)NCC(=O)NCc2ccccn2)c1	10%	.	.	-13%	-4
COc1ccc(/C=C2\SC(=S)N(CCCC(=O)N3CCCCC3CCO)C2=O)cc1 (centres undefined)	-15%	.	.	-16%	-100*
O=C(NCCc1ccccc1)c1ccccc1NC(=O)C1CC=CCC1C(=O)O (centres undefined)	27%	-13%	?	35%	51
COC(=O)N[C@@H](c1ccc2ccccc2c1)C(C(C)=O)C(=O)OC (some centres undefined)	.	.	-16%[14.2 µM]	.	.
CC(C)(C)NS(=O)(=O)c1ccc(NC(=O)CS(=O)(=O)Cc2ccccc2)cc1	20%	-28%[46.1 µM]	24%[46.1 µM]	0%	-3
COc1cc(CN2CCCC(c3nc(-c4ccncc4)ncc3-c3ccccc3)C2)ccc1O (centres undefined)	.	.	.	-10%	.
O=C(c1cccc(S(=O)(=O)NCc2ccccc2)c1)N1CCN(c2ccccc2Cl)CC1	11µM*	.	5%	0%	37
Cc1ccccc1-c1cc(NCc2ccccc2)ncn1	.	.	.	-2%	.
N#C/C(=C\C=C\c1ccccc1)c1nc(-c2ccc(Cl)cc2)cs1	-12%	.	.	-5%	-60*
CCOc1ccc(N(CC(=O)OC)S(=O)(=O)c2ccc(OC)c(OC)c2)cc1	9%	-11%	-5%	0%	3
CCc1noc(C)c1C(=O)NNC(=O)COc1ccc(C)cc1	2%	16%	8%[46.1 µM]	-8%	-27
Cc1ccc(/C=C/c2nc3ccccc3[nH]2)cc1	.	2.2µM*	.	8.9µM*	-91*
Cc1nn(-c2ccccc2)c(C)c1NC(=O)COc1ccc(F)cc1Cl	?	-26%	?	20µM*	?
SMILES	HCV inhibitor	LASV entry inh	Marburg entry inh	FMDV inh	HCMV antiviral
COc1cccc(C(=O)N=c2sc3c(C)ccc(OC)c3n2C)c1	?	.	.	55%	58
CC(=O)c1cccc(Nc2c3c(nc4nc(-c5cccs5)nn24)CCCC3)c1	.	-7%[46.1 µM]	.	-16%	56
CS(=O)(=O)c1cccc(C(=O)Nc2ccc(S(=O)(=O)N3CCCCC3)cc2)c1	4.5µM*	1%	4%	-14%	-63*
N#CCc1nn(-c2ccc(F)cc2)c(N)c1C#N	5%	.	.	-3%	-61*
O=C(CNc1cccc(S(=O)(=O)N2CCCC2)c1)Nc1cccc(F)c1	-7%	2%	?	-23%	-6
O=[N+]([O-])c1cc(Cl)c2cccnc2c1O	12%	-22%[46.1 µM]	?	-29%	-74*
Cn1cccc1/C=C1\SC(=Nc2ccccc2)NC1=O	7.9µM*	.	.	60%	2
Cc1ccc(NC(=S)NC(=O)c2ccc(F)cc2)cc1S(=O)(=O)Nc1cccc(Cl)c1	?	?	?	-33%	-35
CCOC(=O)c1c(-c2ccc(C)cc2)csc1NC(=O)C1CCCO1 (centres undefined)	11µM*	?	?	?	-18
Cc1ccc2nc(C(F)(F)F)c(C#N)c(N)c2c1	25µM*	0%	-20%	-26%	-107*
CC(C)N=c1cc2n(-c3ccc(Cl)cc3)c3ccccc3nc-2cc1Nc1ccc(Cl)cc1	-12%	.	.	-14%	-64*
COc1ccc(/C=C/C(=O)Nc2ccccc2C)cc1S(=O)(=O)N1CCOCC1	?	.	-4%	?	?
CCOC(=O)c1c(C)[nH]c(C)c1S(=O)(=O)N1CCC(C(=O)Nc2cc(Cl)ccc2OC)CC1	.	-15%[46.1 µM]	.	60%	-11
Cc1ccc(C)c(N2CCN(C(=O)Nc3ccc4c(c3)N(C)C(=O)CS4)CC2)c1	10µM*	.	.	16µM*	-16
c1cncc(OC2CCN(Cc3ccc4c(c3)CN(Cc3ccc5c(c3)CCO5)CCO4)CC2)c1	.	.	.	-25%	.
COc1ccc(CNC(=O)Nc2cccc(C(F)(F)F)c2)cc1OC	-22%	?	?	0%	?
CCOc1ccccc1NC(=O)c1cn(C2CCCC2)c(=O)c2c1c1ccccc1n2C	.	?	?	-26%	?
O=[N+]([O-])c1cccc(C2NCC(c3ccccc3Cl)c3c2[nH]c2ccccc32)c1 (centres undefined)	-6%	14µM*	?	0%	20
C/C(=N/NC(=O)c1cc2ccccc2cc1O)c1ccco1	-17%	.	.	14%	-73*
CN1CCN(C2CCN(Cc3ccc(O)c4ncccc34)CC2)CC1	.	.	.	0%	-16
COc1cc2c(c(OC)c1OC)-c1ccc(NC(=O)c3ccc(F)cc3)c(=O)cc1[C@@H](NC(C)=O)CC2	?	.	.	?	-22
Cc1c(CC(=O)NCCc2ccccc2)c(=O)oc2c(C)c3occ(C(C)(C)C)c3cc12	.	6%[46.1 µM]	9%[46.1 µM]	-16%	?
CNC(=O)c1cccc(C#Cc2cncnc2Nc2ccc(OCc3cccc(F)c3)c(Cl)c2)c1	.	0.79µM*	.	.	.
COc1ccc(-c2cn[nH]c2-c2ccc(OCc3ccc([N+](=O)[O-])cc3)cc2O)cc1	?	?	-26%	-27%	-93*
